Assay results: ChEMBL document CHEMBL1157539, “Thousands of chemical starting points for antimalarial lead identification” (Nature, 2010)

How the values were obtained:
Assay type in all cases: functional
[1] = test system: Plasmodium falciparum; test: GSK_TCMDC: Inhibition of Plasmodium falciparum 3D7 in whole red blood cells, using parasite LDH activity as an index of growth. Test compounds present at 2uM
[2] = test system: Plasmodium falciparum; test: GSK_TCMDC: Inhibition of Plasmodium falciparum Dd2 in whole red blood cells, using parasite LDH activity as an index of growth. Test compounds present at 2uM
[3] = test system: HepG2; test: GSK_TCMDC: Percent inhibition of human HepG2 cell line. Test compounds present at 10uM.

Structure (SMILES)	Inhibition [1]	Inhibition [2]	Inhibition [3]
COc1c(C2CCN(CCCCNC(=O)c3ccc(-c4ccc(Cl)cc4)cn3)CC2)ccc2c1CCCC2	93%	14%	100%
CN1CCCC1CCCOC(=O)c1ccc(N)cc1 (stereo unspecified)	100%	2%	8%
Cl.O=C(Nc1ccncc1)Nc1ccc2c(c1)CCN(C1CCC1)CC2	87%	4%	0%
Cc1cc(N[C@@H](Cc2ccccc2)C(=O)Nc2ccccc2)nc(Nc2ccccc2)n1.O=C(O)C(F)(F)F	100%	69%	8%
COc1cc2nc(NCC3CCN(C(=O)c4ccc(-c5ccc(C(=O)N(C)C)cc5C)cc4)CC3)nc(N)c2cc1OC	100%	34%	2%
NS(=O)(=O)Cc1cccc(-c2ccnc3ccc(-c4cccc(S(N)(=O)=O)c4)cc23)c1	98%	42%	39%
COc1ccc2c(=NN=Cc3ccc(F)cc3)cc(C)[nH]c2c1	100%	99%	4%
NCc1cccc(-c2ccc(CNC3CCN(Cc4ccccc4)CC3)cc2)c1.O=C(O)C(F)(F)F	95%	3%	2%
Cc1cc(N(C)C)nc(Nc2ccc(NC(=O)c3ccc(Br)o3)cc2)n1	100%	57%	1%
CC(CN1CCN(C)CC1)C(=O)Nc1cccc(-c2ccc(-c3nc4cc(C(F)(F)F)ccc4[nH]3)cc2)c1 (stereo unspecified)	100%	98%	11%
c1cncc(CN2CCN(Cc3ccc(-c4ccc(-c5nc6ccccc6[nH]5)s4)cc3)CC2)c1	97%	34%	32%
CC(C)(C)CCOC(=O)N1CCc2c(cc(O)c(O)c2Cl)C(c2ccc(O)cc2)C1 (stereo unspecified)	97%	95%	2%
O=C(/C=C/c1ccc(Cl)c(Cl)c1)NC1CCC(CN2CCC(Cc3c[nH]c4ccccc34)CC2)CC1 (stereo unspecified)	100%	9%	25%
Cc1cc(N(C)C)nc(Nc2ccc(NC(=O)c3c(F)cccc3Cl)cc2)n1	90%	36%	15%
CCOC(=O)c1cn(CC)c2cc(N3CCCCCC3)c(F)cc2c1=O	94%	89%	0%
O=C(CSc1nc2ccccc2c(=O)n1C1CC1)Nc1cc(C(F)(F)F)ccc1Cl	97%	96%	5%
CC1CCN(c2nc(C(=O)Nc3cccc4c3CCCC4)c(C(C)C)s2)CC1.O=C(O)C(F)(F)F	96%	49%	14%
CN1CCN(CC(=O)Nc2ccc(-c3ccc(-c4nc5ccccc5[nH]4)cc3)cc2)CC1	98%	80%	18%
CCCC(=O)Nc1ccc(OCCCCN(Cc2ccccc2C(F)(F)F)c2ccc(C(F)(F)F)c(C#N)c2)cc1	94%	94%	6%
CCCNCc1ccc(-c2ccc(CN(CCOC)C(=O)[C@H]3CCCO3)cc2)nc1.O=C(O)C(F)(F)F	98%	6%	1%
CC(Oc1ccc(C(=O)c2ccc(F)cc2)cc1)C(=O)N1CCc2ccccc21 (stereo unspecified)	95%	95%	9%

Structure (SMILES)	Inhibition [1]	Inhibition [2]	Inhibition [3]
COc1cc2nc(NCCc3ccccc3)nc(NCc3nccs3)c2cc1OC	99%	93%	1%
O=C(NC1CCCCC1)N(Cc1ccc(-c2cccc(CNC3CCCC3)c2)cc1)C1CCN(Cc2ccccc2)CC1.O=C(O)C(F)(F)F	95%	59%	52%
Cc1cc(=NN=Cc2cccc(Cl)c2)c2cc(F)ccc2[nH]1	100%	100%	1%
Cl.Clc1ccc(C2CCN(CCCOc3ccc4c(c3)CCNCC4)CC2)cc1	98%	28%	93%
CNCCNCc1cccc(-c2ccc(-c3nc4cccc(C)c4[nH]3)s2)c1.O=C(O)C(F)(F)F	92%	8%	10%
O=C(c1ccco1)N1CCN(c2nc(-c3ccc(Cl)cc3)nc3ccccc23)CC1	96%	91%	13%
CN1CCCC(CN2CCN(Cc3ccc(-c4ccc(-c5nc6ccccc6[nH]5)s4)cc3)CC2)C1.O=C(O)C(F)(F)F (stereo unspecified)	100%	100%	57%
CC(C)n1c(CC2CCN(CC3CCN(C(=O)/C=C/c4ccc(Cl)c(Cl)c4)CC3)CC2)nc2ccccc21	100%	23%	19%
Cc1ccc(N2C(=O)C3C(C2=O)C2(c4ccccc4)C(=O)C3(c3ccccc3)C(c3ccccc3)=C2c2ccccc2)cc1 (stereo unspecified)	92%	96%	17%
Fc1cccc2sc(Nc3nc(-c4ccccn4)cs3)nc12	95%	97%	30%
O=C(O)C(F)(F)F.O=C1OC2(CN1CC1CCN(Cc3ccc(O)cc3Cl)C1)c1ccccc1-c1ccccc12 (stereo unspecified)	84%	84%	16%
COC(=O)CNC(c1ccccc1)c1cc(Br)ccc1NC(=O)c1ccccc1Br (stereo unspecified)	99%	77%	10%
O=C(NCc1ccc(F)cc1)Nc1cccc(-c2ccc(-c3nc4ccccc4[nH]3)cc2)c1	100%	49%	45%
C=CCOc1cccc2c1CCN(CCN1CCC(NC(=O)c3ccc(-c4ccc(Cl)cc4)cc3)CC1)C2	93%	22%	35%
CCCCCCN1CCCN(Cc2ccc(C(=O)Nc3ccc(F)c(F)c3)cc2)CC1.O=C(O)C(F)(F)F	84%	48%	50%
COC(=O)Cn1c2ccccc2c2c(N)c(C(=O)OC)c(C)nc21	93%	1%	0%
Cc1cc(NC(=O)Nc2ccc3sccc3c2)c2ccccc2n1	99%	57%	41%
COc1ccc2nccc([C@@H](O)CN3CCC(NCCc4c[nH]c5ccccc45)CC3)c2c1.O=C(O)C(=O)O	98%	77%	0%
O=C(O)C(F)(F)F.OC1CCCN(Cc2ccc(-c3ccc(-c4nc5ccccc5[nH]4)cc3)cc2)C1 (stereo unspecified)	100%	77%	46%
CCc1c[nH]c2c(N(c3ccccc3)S(C)(=O)=O)cc(C(=O)N[C@@H](Cc3ccccc3)[C@H](O)CNC(C)(C)CCCC(C)C)cc12.O=CO	98%	96%	99%
CNC(=O)c1nc(-c2ccccc2)[nH]c1NC(C)=O	100%	0%	0%

Structure (SMILES)	Inhibition [1]	Inhibition [2]	Inhibition [3]
CC(C)NCc1ccc(-c2ccc(NS(=O)(=O)c3cccc4cccnc34)cc2)cc1.O=C(O)C(F)(F)F	90%	45%	27%
COc1ccc(-c2nc3cccnc3n2CC(=O)Nc2c(C)cc(C)cc2C)c(OC)c1	91%	21%	77%
CC1(C)CC2CC(C)(CN2C(=O)c2cc(C(C)(C)C)nn2Cc2ccccc2)C1 (stereo unspecified)	86%	77%	0%
c1ccc(COc2ccc(Nc3ncnc4cnc(-c5ccc(CNc6cccnc6)o5)cc34)cc2)cc1	96%	19%	2%
Cc1cc(N(C)C2CCN(C)C2)nc(Nc2ccc(Cl)cc2)n1 (stereo unspecified)	100%	88%	8%
O=C(Nc1cccc(-c2csc(-c3ccccc3)n2)c1)c1cccs1	89%	71%	0%
COc1ccc(C2C(C(=O)OC3CCCCC3)=C(C)NC3=C2C(=O)CCC3)cc1Br (stereo unspecified)	95%	94%	7%
Cc1ccccc1C1CCN(c2ncc(C(=O)Nc3ccccc3)cc2Cl)CC1.O=C(O)C(F)(F)F	83%	83%	29%
COc1ccc(CNCCc2cccs2)cc1-c1cccc(S(=O)(=O)NCCN2CCCC2)c1.O=C(O)C(F)(F)F	98%	41%	56%
Fc1ccc2[nH]c(-c3ccc(-c4ccc(CNCC5CCCO5)cc4)s3)nc2c1.O=C(O)C(F)(F)F (stereo unspecified)	100%	99%	30%
CCCCCNC(=N)c1ccc(OCCCCCOc2ccc(C(=N)NCCCCC)cc2)cc1.Cl	99%	98%	3%
COc1cccc2cc(C(=O)N[C@@H](CC(C)C)C(=O)NC3CC[C@@H](C)N(C(=O)Nc4ccncc4)CC3=O)oc12 (stereo partly specified)	95%	90%	7%
Cc1cccc2nc(-c3cccc(-c4cccc(CNCCN5CCNCC5)c4)c3)[nH]c12.O=C(O)C(F)(F)F	90%	0%	11%
Cc1c(F)cc(C(=O)NC2CC2)cc1-c1ccc2c(cnn2S(=O)(=O)c2cccs2)c1	92%	68%	32%
O=c1cc(NCCCNC2CCCc3c2cc(Cl)c(Cl)c3Cl)[nH]c2ccccc12 (stereo unspecified)	100%	64%	6%
CCCCCCCCOc1ccc(N2C(N)=NC(N)=NC2(C)C)cc1.Cl	100%	0%	31%
COC(=O)c1cc(C(O)CNC(C)CCc2cccc(F)c2)ccc1O.Cl (stereo unspecified)	94%	77%	38%
O=C(Nc1n[nH]c2nc(-c3ccco3)c(Br)cc12)c1ccc(CN2CCCC2)cc1.O=C(O)C(O)C(O)C(=O)O	100%	53%	1%
Cl.Fc1cccc(COc2ccc(Nc3ncnc4sc(C#C[C@H]5CCCN5)cc34)cc2F)c1	98%	17%	13%
CN(C(=O)C(C)(C)Oc1ccc(Cl)cc1)C1CCN(CCCCCNC(=O)/C=C/c2ccc(Cl)c(Cl)c2)CC1	96%	26%	86%
